# Screens deposited in PubChem BioAssay by National Center for Advancing Translational Sciences (NCATS).
# Most compounds without a hit are left out; they make up all but 1.9% or so of the library.
# IL-2 act: IL-2 activation. activation, % (series mostly up to about 46 µM). actives 0.065% (n = 360,000). IL-2 activation reporter assay, cell-based qHTS; stimulated with anti-CD3/CD4/CD28 beads; in transgenic mouse T cells. AID 652025; in the data active = activation above about 50%; inconclusive = mostly about 30% to 49%; note: 0% is about no effect
#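 EGFP and DsRed fluorescence is measured by plate cytometry in unstimulated transgenic mouse T cells exposed to compound for 60 minutes, then stimulated 18 hours at 37 degrees C with anti-CD3/anti-CD4 beads plus anti-CD28.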
# BRCA1 expr up: activators of BRCA1 expression | actives 1.1% (n = 380,000) | MCF7-BRCA1-FFLuc reporter, luminescence, 48 h; response scale: scaled: vehicle 0%, 10 µM genistein 100% | Potency, µM (series often up to 46.1 µM), without a hit: top-dose activation, usual class: activators; note: potency is the fitted concentration of half-maximal effect; nearly all actives have a fitted effect of over 80% in size
#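 Compounds are tested at multiple concentrations on MCF7 BRCA1-luciferase reporter cells seeded at 2000 per well; after 48 h, a single luminescence end-point is taken and curves fitted to the normalized data.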
# RXFP1 antag: antagonists of human relaxin receptor RXFP1; Q9HBX9; HEK293-RXFP1, relaxin-stimulated cAMP HTRF, 30 min; active compounds read low; activity change, negative = inhibition, % at 57.5 µM; actives 0.59% (n = 350,000);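 active = activity change of -60% or lower, but not beyond a set lower limit; inconclusive = change between -60% and -40%, or beyond the set limit; inactive = change above -40%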; note: % is set by controls: 0 for no effect and ±100 for the full control effect
# RXFP1 ag: activates the human relaxin receptor RXFP1 | Q9HBX9 | HEK293T-RXFP1 cAMP TR-FRET, 30 min; response scale: percent of porcine relaxin response, buffer zero | Potency, µM (top dose mostly 57.5 µM), without a hit: at the top dose activation, usual class: activators | actives 0.3% (n = 370,000) | AID 2676; note: potency is the fitted concentration of half-maximal effect; % is set by controls: 0 for no effect and ±100 for the full control effect; nearly all actives have a fitted effect of over 60% in size
#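 HEK293T cells stably expressing RXFP1 were pretreated with the PDE4 inhibitor Ro 20174, exposed to compounds for 30 min at 37C, lysed, and cAMP was read by TR-FRET. Data normalized to buffer (basal) and 29 nM porcine relaxin (100%).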
# NPSR antagonist: blocks cAMP signaling of the human neuropeptide S receptor; CHO-NPSR cells, cAMP TR-FRET, antagonist mode; Potency, µM (top dose mostly 38.3 µM), for inactives: at the highest dose activity change, negative = inhibition, most hits filed as inhibitors; AID 1461; actives 1% (n = 220,000); note: potency is the fitted concentration of half-maximal effect; % is set by controls: 0 for no effect and ±100 for the full control effect; nearly all actives have a fitted effect of over 50% in size
# Target sequence (Q6W5P4 whole entry, looked up): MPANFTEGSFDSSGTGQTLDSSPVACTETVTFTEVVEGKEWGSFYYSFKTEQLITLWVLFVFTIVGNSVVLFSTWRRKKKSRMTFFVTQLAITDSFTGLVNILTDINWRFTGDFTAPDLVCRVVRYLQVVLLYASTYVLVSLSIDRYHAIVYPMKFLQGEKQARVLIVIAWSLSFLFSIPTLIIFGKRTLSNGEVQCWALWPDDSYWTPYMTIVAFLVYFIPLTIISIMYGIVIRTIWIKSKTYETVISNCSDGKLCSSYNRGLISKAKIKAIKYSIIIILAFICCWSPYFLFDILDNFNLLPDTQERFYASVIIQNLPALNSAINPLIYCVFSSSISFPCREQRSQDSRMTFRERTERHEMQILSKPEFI
# Giardia killer: kills Giardia lamblia; Giardia lamblia trophozoite viability; activity change, % at 7.66 µM, hits read low; actives 0.15% (n = 340,000); in the data active = activity change below about -80%; inconclusive = between about -30% and that limit;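 note: parasites exposed to compound for two days anaerobically before the ATP read; % is set by controls: 0 for no effect and ±100 for the full control effect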
#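 Giardia lamblia trophozoites (100 cells/well) were incubated with compounds for 48 h at 37 deg C under anaerobic conditions. Viability was read as ATP content by one-step luminescence after 15-30 min at room temperature.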
# * hit, by the source's call; ? = inconclusive; · = no result given; [ ] = dose if it differs, or a comment. Unless noted, calls come from the whole dose curve; as a rule, active = well fitted curve in the direction sought with a large enough effect; inconclusive = small, poorly fitted or top-dose-only effect, or another doubt; inactive = no such curve, though single readings can be large; an effect the other way counts as inactive or inconclusive.
SMILES,IL-2 act,BRCA1 expr up,RXFP1 antag,RXFP1 ag,NPSR antagonist,Giardia killer
COc1cc(C(C)=O)ccc1OCc1cc(C(=O)N(C)CCC2CCCCO2)no1 (configuration not stated),1,3.5µM*,10,-1%,·,18
O=C(O)c1ccc(=O)[nH]c1,·,·,8,·,·,·
COc1ccc(C(C)=O)cc1CC(C(=O)c1ccc(Br)cc1)N(C)C (configuration not stated),1,-2%,1,1%,18%,-23
O=C(C1CCC(=O)N1Cc1ccc(F)cc1)N1CCC2(CC1)OCCO2 (configuration not stated),0,-16%,0,2%,4%[46.1 µM],1
COC(=O)[C@@H]1N=C(c2ccc(OC)cc2)O[C@]12C(=O)N(Cc1ccccc1)c1ccccc12,-1,-24%,·,·,·,·
Cc1cc([N+](=O)[O-])c2ccccc2[n+]1[O-],-1,-91%,-8,0%,10µM*,-88*
O=C(CSc1nnc(NC(=O)c2ccccc2F)s1)NCc1ccc(F)cc1,-3,5µM*,0,-1%,·,-15
CC(C)OCCCNC(=O)c1c(N)n(Cc2cccs2)c2nc3ccccc3nc12,-1,-63%,-4,4%,10µM*,-6
O=C(C1CCCN(S(=O)(=O)c2ccc(F)cc2)C1)N1CCOCC1 (configuration not stated),-2,?,-13,·,·,-11
ClCCCN1CCN(c2cccc(Cl)c2)CC1,·,·,14,·,·,·
Oc1ccc(Cl)cc1,0,5%,9,·,·,11
Cc1ccc(C)c(S(=O)(=O)c2nnn3c2nc(N2CCN(C)CC2)c2sccc23)c1,·,·,-14,?,·,·
Oc1c(Cl)cccc1Cc1cc(Cl)cc(Cl)c1O,0,-83%,-110*,·,·,0
CC1CN(c2ccc([N+](=O)[O-])c3cccnc23)CC(C)N1 (configuration not stated),0,43%,-14,-1%,3%[46.1 µM],-86*
CC1Oc2cc3c(-c4c(O)cc(O)c5c(O)c6c(cc45)OC(C)C(C)C6=O)c(O)cc(O)c3c(O)c2C(=O)C1C (configuration not stated),-1,-76%,·,2%,?,-82*
Nc1ncnc2c1ncn2[C@@H]1O[C@H](COP(=O)(O)CP(=O)(O)O)[C@@H](O)[C@H]1O,0,-8%,·,·,·,2
CCNC(=O)[C@H]1O[C@@H](n2cnc3c(N)ncnc32)[C@H](O)[C@@H]1O,0,-8%,·,1.3µM*,15%,2
O=C(CCCCl)c1ccc(F)cc1,·,·,-10,·,·,·
CC1CCN(S(=O)(=O)c2ccc(NN=C(C#N)C#N)cc2)CC1,·,·,·,-1%,10µM*,·
CCOC(=O)CCCc1cc[c]([Sb](=[O])([OH])[OH])cc1,·,-5%,·,·,·,-11
COc1ccc(N/N=C/c2c(O)n(-c3ccc(C)c(C)c3)c(=O)[nH]c2=O)cc1,2,-24%,-14,0%,-10%,18
O=c1[nH]c2ccccc2n1C1CCNCC1,·,·,17,·,·,·
CCN(CC)c1ccc(CN2CC=C(c3ccc(F)cc3)CC2)cc1,1,-29%,?,0%,10µM*,-5
O=C(C1CC(c2ccc(F)cc2)=NO1)N1CCC2(CC1)OCCO2 (configuration not stated),-2,7.9µM*,7,0%,1%[46.1 µM],-13
C[C@@H]1CC2=CC(=O)CC[C@@H]2[C@H]2CC[C@@]3(C)[C@@H](CC[C@]3(C)O)[C@@H]21,·,·,-12,·,·,·
SMILES,IL-2 act,BRCA1 expr up,RXFP1 antag,RXFP1 ag,NPSR antagonist,Giardia killer
N[C@@H](Cc1ccc(Oc2cc(I)c(O)c(I)c2)c(I)c1)C(=O)O,·,·,-32,·,·,·
Clc1cccc(Cl)c1Cn1nnc(N2CCCC2)n1,-1,11µM*,-15,1%,22%,2
CCn1nc(-c2ccccc2)nc2c(=O)n(C)c(=O)nc1-2,-1,-91%,2,10%,4µM*,-89*
CCSc1nnc(NC(=O)c2cccn(Cc3ccccc3Cl)c2=O)s1,·,16%,·,4%,·,·
C=CCC1(C(C)CC)C(=O)NC(=O)NC1=O (configuration not stated),·,·,-23,·,·,·
Nc1c(C(=O)NC2CCCC2)c2nc3ccccc3nc2n1CC1CCCO1 (configuration not stated),1,-63%,-13,1%,13µM*,4
O=c1[nH]c(=S)n(C2CC2)c(O)c1C=NCc1cccnc1,1,0%,3,29%,6%,1
CC1OC(O[C@H]2C[C@@H](O)[C@]3(CO)[C@H]4[C@H](O)C[C@]5(C)[C@@H](C6=CC(=O)OC6)CC[C@]5(O)[C@@H]4CC[C@]3(O)C2)C(O)C(O)C1O (some centres not stated),·,-4%,·,·,·,·
O=[N+]([O-])/C=C/c1c(OCc2ccccc2)ccc2ccccc12,·,·,·,0%,6.3µM*,·
Fc1ccccc1CSc1ncnc2c1ncn2C1CCCO1 (configuration not stated),0,3.5µM*,15,·,·,5
CCCCCCn1c(O)c(C=Nc2ccccc2N2CCOCC2)c(=O)[nH]c1=S,59*,-6%,-3,4%,?,-8
CC1(C)C[C@H]2C=C(C=O)[C@]3(C=O)C[C@]3(C)[C@H]2C1,-1,-68%,·,0%,13µM*,-2
Cn1cc[n+](C)c1P(=S)(c1ccccc1)c1ccccc1,0,-6%,-6,2%,5µM*,-15
CC(=O)Nc1ccc(OC(=O)N2CCN(/[N+]([O-])=N/Oc3ccc([N+](=O)[O-])cc3[N+](=O)[O-])CC2)cc1,·,-45%,·,·,·,·
Clc1ccc(C(c2ccc(Cl)cc2)n2cc[n+](CC(OCc3ccc(Cl)cc3Cl)c3ccc(Cl)cc3Cl)c2)cc1 (configuration not stated),-1,-75%,·,1%,13µM*,-14
O=C1NC(=O)N(Cc2ccc(F)cc2)C(=O)/C1=C/c1cccs1,0,-38%,-74*,2%,-19%,-3
COCCCNC(=O)c1c(NC(=O)c2ccco2)n(Cc2ccccc2)c2nc3ccccc3nc12,0,-64%,11,4%,13µM*,-18
CC(C)CNC(=O)c1c(N)n(Cc2ccc3c(c2)OCO3)c2nc3ccccc3nc12,-1,-49%,-15,2%,3.2µM*,-15
COC(=O)C1CN(C#N)N(c2ccc(Cl)cc2)C12c1ccccc1-c1ccccc12 (configuration not stated),-3,-90%,-16,0%,7.9µM*,-7
COc1cc(CCN)c(OC)cc1Br,·,·,-6,·,·,·
CCC(=O)O[C@@H]1C=C2CCC3C(CCC4(C)C3CC[C@@H]4OC(=O)CC)C2CC1 (some centres not stated),·,·,-16,·,·,·
O=c1oc2ccccc2c(O)c1C(CC(O)c1ccc(-c2ccc(Br)cc2)cc1)c1ccccc1 (configuration not stated),·,·,-64*,·,·,·
C[C@]12CC[C@H]3[C@@H](CCC4=CC(=O)CC[C@@H]43)[C@@H]1CC[C@@H]2OC(=O)CCc1ccccc1,·,·,-33,·,·,·
O=C(CN1CCCC1)Nc1ccc(NC(=O)Nc2ccccc2)cc1,0,2.8µM*,10,1%,-3%[46.1 µM],-13
O=C1C(=O)c2ccccc2-c2ccccc21,-1,-79%,·,0%,3.2µM*,?
O=C1C(=O)c2cccc3cccc1c23,2,-65%,-2,2%,25%,6
